This is part of a sample that, as a whole, favours compounds with a hit. Of some 83,000 tested, about 20% had one in any assay.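 Testing used 96-well plates and a 48-hour single-concentration exposure. Example: -40 means 40% of the starting cells died.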 Active and inactive are the calls of the source. How the source made its calls: active means growth percent below 10; inactive means the rest.

For the test, the system named is MDA-MB-468 breast. Description: NCI-60 one-dose screen, 48 h (100 = growth as untreated, 0 = no growth, -100 = all killed). Particulars: 10 µM unless noted.
Turning to `CCSc1nnc2n(Cc3ccccc3)c(=O)c3c(C)c(C(N)=O)sc3n12`, the growth is 101% (inactive).
The value for `CC1(C)OC(=O)C(=Cc2cccc(Br)c2)C(=O)O1` was 111% (inactive).
The value for `C=CCn1c(SCC(=O)Nc2ccc(C(=O)/C=C/c3cc(OC)c(OC)c(OC)c3)cc2)nnc1-c1cc(-c2ccc(S(N)(=O)=O)cc2)nc2ccccc12` was 89.3% (inactive).
As for `c1cc(OCCN2CCCC2)ccc1CNc1ccc2nc(CCC3CCCCC3)[nH]c2c1`, the figure is 43.6% (inactive); as for `CN(CC(=O)O)c1ccc(/C=C/c2ccnc3ccccc23)cc1`, -0.654% (active).
`Nc1ccc(C(=O)/C=C/c2ccccc2)cc1`: the growth is 87.4% (inactive).
As for `CC(C)C[C@@H]1N[C@@]2(C(=O)Nc3ccccc32)[C@@H](c2ccc(F)cc2)[C@@H]1C(=O)c1ccc(O)cc1`, the figure is 102% (inactive); as for `CC1(C)CC(OCCCC[P+](c2ccccc2)(c2ccccc2)c2ccccc2)CC(C)(C)N1O`, -44.2% (active).
For the compound `CC1(C)NC2=C(C(Nc3cccnc3)N1)C(c1ccc([N+](=O)[O-])cc1)C(C(=O)c1ccc(N=[N+]=[N-])cc1)O2` (centres undefined), the growth is 115% (inactive).
As to `Oc1ccc(Br)cc1Sc1cc(Br)ccc1O`, the growth was 82.3% (inactive).
Take `Cc1ccc(-c2cc3nc(C(Cl)Cl)nc(-c4cccs4)n3n2)cc1`: the growth was 39.5% (inactive).
As for `CC(=O)/C(=C/c1cccc(Cl)c1)C(=O)c1ccccc1`, the figure is 99.2% (inactive); as for `CCOC(=O)/C=C1\S/C(=N\Nc2cc(=O)[nH]c3ccc(Br)cc23)N(c2ccccc2)C1=O`, 56.1% (inactive).
The value for `Cc1onc2c(-c3ccccc3)n[nH]c(=O)c12` was 98.3% (inactive).
